Common to all, as to assay: control-subtracted net OSN firing rate; higher = stronger neuronal activation
Holding throughout (conditions): odorant dilution (vol/vol): 1/100

Compound in one assay: CC(C)CN=C=S [isobutyl isothiocyanate]
The method, boiled down:
(§1)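 Responses come from single sensillum recordings of palp or antennal olfactory sensory neurons in 1–5-day-old fed female Scaptomyza species or D. melanogaster wild-type, mutant or at1 empty-neuron lines with Or42a homologs. Stimuli were 1 s pulses of odorant at 1:100 vol/vol in mineral oil or dimethyl sulfoxide into 16 ml/min filtered air. Spikes from 0.2 s after onset, counted over 0.5 s, were background-subtracted, doubled, solvent-corrected and averaged over replicates.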

Compound in the next assay: CCC(C)N=C=S [sec-butyl isothiocyanate]
The method, boiled down:
as §1

Compound in a further assay: CCCCN=C=S [butyl isothiocyanate]
In outline:
as §1

± gives the standard deviation of the averaged measurements.

In the case of Or67dGal4, UAS-Sfla Or42a4 at1, the “control-subtracted net OSN firing rate” value turned out to be 87 ± 27 spikes/s with isobutyl isothiocyanate and 29.7 ± 21 spikes/s in the assay with sec-butyl isothiocyanate. For Or67dGal4; UAS-SflaOr42a3 at1, in the assay with butyl isothiocyanate, the “control-subtracted net OSN firing rate” value worked out at 74.8 ± 23 spikes/s.

Values taken from the supplement of paper PMC11482750.
